Out of some 2,200 compounds screened, about 530 (24%) were called active.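 How the source made its calls: active means inhibition above a set limit at one or more concentrations of the dose series; inactive means inhibition under that limit at every dose.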 Only a sample is shown. Entries with a potency or affinity are not part of this list.
Test: S. Typhimurium nonspecific reporter signal inhibition – Salmonella Typhimurium, GFP fluorescence, counter-screen for PhoP regulon inhibitor project, dose response (AID 2401);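 further: S. typhimurium with Mg-insensitive nmpC-GFP reporter grown at 10 µM Mg2+; drop in reporter fluorescence reflects general culture growth inhibition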
Details: 4 h; series mostly up to 150 µM

| Compound | outcome |
| --- | --- |
| Cc1ccc(C(=O)N/N=C/c2ccc([N+](=O)[O-])s2)cc1 | inactive |
| O=C(NC(=S)N1CCN(c2c(Cl)cccc2[N+](=O)[O-])CC1)c1cccs1 | inactive |
| O=C(c1ccccc1)c1nc2ccccc2n(CCCn2c(=O)c(C(=O)c3ccccc3)nc3ccccc32)c1=O | inactive |
| CCc1cccc(C)c1NC(=S)NCc1cccn1C | inactive |
| COc1cccc2[nH]c3c(N4CCN(Cc5ccc6c(c5)OCO6)CC4)ncnc3c12 | inactive |
| O=C(NCc1ccco1)C1CC(=O)N(CCc2ccccc2)C1 (stereo not drawn) | inactive |
| N#C/C(=C\c1ccc(F)c(F)c1)C(=O)NC1CCCCC1 | inactive |
| CCSc1nc(C2CC2)cc(-c2cccs2)c1C#N | inactive |
| CNc1nc(Sc2ccccc2)cc(C(F)(F)F)n1 | inactive |
| Cc1cc(C)c2nc(NNC(=O)c3ccc(S(=O)(=O)N4CCCCC4)cc3)sc2c1 | inactive |
| O=S(=O)(Cc1ccccc1Cl)N1CCN(Cc2ccc3c(c2)OCO3)CC1 | inactive |
| Brc1cccc(CNCc2cccs2)c1 | inactive |
| COc1ccccc1CNc1nc2nc(C)c(C)c(=O)n2[nH]1 | inactive |
| COc1ccc(CCNC(=S)Nc2cccc3ccccc23)cc1 | inactive |
| COc1cc(CNCc2cccs2)cc(Br)c1OC | inactive |
| Cc1cccc(Nc2ncccc2C(=O)NCc2cccs2)c1C | inactive |
| Cn1c(=O)c(=O)n(C)c2cc(S(=O)(=O)Nc3ccc4c(c3)OCCO4)ccc21 | inactive |
| COc1ccc(/C=N/NC(=O)CC(=O)NCc2cccnc2)cc1 | inactive |
| CC(=O)Nc1ccc(C(=O)N2CCN(C(=O)c3ccco3)CC2)cc1 | inactive |
| COc1ccc(S(=O)(=O)Nc2ccc(F)c(F)c2)cc1Cl | inactive |
| OC(COc1ccc2c(c1)CCC2)Cn1cnc2ccccc21 (stereo not drawn) | inactive |
| O=C(Nc1cccc(Cl)c1)Nc1ccc2c(c1)OCO2 | inactive |
| O=S1(=O)CC(O)C(Nc2ccccc2Cl)C1 (stereo not drawn) | inactive |

| Compound | outcome |
| --- | --- |
| NC(=O)c1ccccc1N=Cc1ccccn1 | inactive |
| CCCc1cc(=O)oc2cc(OCC(=O)N3CCc4ccccc43)ccc12 | inactive |
| CN1CCCC(OC(=O)c2ccc(Cl)cc2)C1 (stereo not drawn) | inactive |
| O=C(/C=C\c1ccco1)Nc1nc(-c2ccccc2)cs1 | inactive |
| Cc1cc(C)c2c(c1)NC(=O)C2(O)CC(=O)c1cccs1 (stereo not drawn) | inactive |
| O=C(c1ccc(-c2ccccc2)cc1)c1ccccc1C(=O)N1CCOCC1 | inactive |
| COc1ccc(/C=C/C(=O)NC(=S)NNC(=O)c2cnccn2)cc1 | inactive |
| N#Cc1c(NC(=O)c2cnccn2)sc2c1CCCC2 | inactive |
| CC(=O)C1=C(C)NC(SCSc2ccccc2)=C(C#N)C1c1cccnc1 (stereo not drawn) | inactive |
| CC(=O)NC1C(c2nc3ccccc3s2)=C(c2ccccc2)C(=O)N1c1ccc(C)cc1 (stereo not drawn) | inactive |
| COc1cccc(-c2nc(-c3ccc(Br)o3)no2)c1 | inactive |
| CCc1ccc(OCC(=O)Nc2ccc(-c3cc4ccccc4oc3=O)c(OC)c2)cc1 | inactive |
| Oc1ccc(/C=N/NC2=NCCCCC2)c(O)c1 | inactive |
| CC(=O)Nc1cc(N=Cc2ccc(O)cc2O)c(Cl)cc1Cl | inactive |
| Oc1ccc(/C=N/n2cnn(Cc3ccccc3Cl)c2=S)c(O)c1 | inactive |
| O=C(O)CCS(=O)(=O)c1ccc(-c2ccccc2)cc1 | inactive |
| O=C(c1ccco1)c1cn(CC(=O)N2CCCc3ccccc32)c2ccccc12 | inactive |
| Cc1ccc([N+](=O)[O-])cc1NC(=O)CN(C(=O)c1ccc(Cl)cc1)C1CCCCC1 | inactive |
| O=C(/C=C/c1ccccc1)N/C(=C/c1ccccc1)C(=O)N1CCOCC1 | inactive |
| COc1cc(OC)cc(C(=O)N[C@H](C(=O)OCC(=O)Nc2ccc(C(N)=O)cc2)C(C)C)c1 | inactive |
| CC1C(=O)NN=C1C(=O)N/N=C\c1ccc(O)cc1O (stereo not drawn) | inactive |
| O=C(N/N=C/c1ccc(O)cc1O)C(=O)N/N=C/c1ccc(O)cc1O | inactive |
| CC(CN1CCOCC1)C(=O)c1ccccc1 (stereo not drawn) | inactive |

| Compound | outcome |
| --- | --- |
| O=C(NCCN1CCOCC1)c1ccc2ccccc2c1 | inactive |
| Cc1ccc(-c2n[nH]c(=S)n2/N=C/c2cc3c(cc2[N+](=O)[O-])OCO3)cc1 | inactive |
| O=Cc1cccn1Cc1ccccc1[N+](=O)[O-] | inactive |
| CCCn1c(/N=C/c2ccc3c(c2)OCO3)nc2ccccc21 | inactive |
| C(=N\N1CCN(Cc2ccccc2)CC1)/c1cccnc1 | inactive |
| COC(=O)c1sccc1N/N=C(\C)c1ccc(F)c(Cl)c1 | inactive |
| Cc1cccc2nc(CSc3nc4ccccc4o3)cn12 | inactive |
| Nc1nc(Nc2ccc(Cl)cc2)n[nH]1 | inactive |
| Cn1c(SCC(=O)NC(=O)c2cccc([N+](=O)[O-])c2)nnc1-c1ccc(F)cc1 | inactive |
| Cc1cc(C)c(NC(=S)NC(=O)c2ccc(-c3ccccc3)cc2)c(C)c1 | inactive |
| O=C(NNc1c2ccccc2nc2ccccc12)c1ccccc1O | inactive |
| O=C(CSc1nnc(-c2cccnc2)o1)OC1CCCCC1 | inactive |
| CCC(C)C(NC(=O)OCc1ccccc1)C(=O)OCN1C(=O)c2ccccc2C1=O (stereo not drawn) | inactive |
| Cc1cc(C2=NNC(=NC3CC3)SC2)c(C)n1-c1ccccc1 | inactive |
| CCn1c(CNC(=O)COc2ccc(C(C)C)cc2)nnc1SCC(=O)Nc1ccccc1 | inactive |
| Clc1ccc(CNc2ccc(CNc3ncn[nH]3)cc2)cc1 | inactive |
| Cc1cc(C(=O)N2CCN(C/C=C/c3ccccc3)CC2)no1 | inactive |
| N#CC1(C#N)COC23CCCCC2C1(C#N)C(=N)O3 (stereo not drawn) | inactive |
| CCCc1nn(C)c2c1C(c1cccnc1)C(C#N)=C(N)O2 (stereo not drawn) | inactive |
| CCSc1nnc(NC(=O)Cc2cccc(OC)c2)s1 | inactive |
| O=C(COC(=O)c1n[nH]c2ccccc12)NC(=O)NC12CC3CC(CC(C3)C1)C2 | inactive |
| C#CCOc1c(Cl)cc(/C=N/O)cc1OC | inactive |
| Cc1ccc(N(CC(=O)N/N=C/c2ccco2)S(=O)(=O)c2ccccc2)cc1 | inactive |

| Compound | outcome |
| --- | --- |
| O=C(Nc1cccnc1)c1cc(F)cc(F)c1 | inactive |
| Cc1[nH]c2ccccc2c1C1=NNC(=Nc2ccc(F)cc2)SC1 | inactive |
| O=C(CCC(=O)c1cccs1)OCC(=O)N1CCN(S(=O)(=O)c2ccccc2)CC1 | inactive |
| CCOC(=O)CCC(NC(=O)c1ccc(NCN2C(=O)CCC2=O)cc1)C(=O)OCC (stereo not drawn) | inactive |
| Cc1ccc(S(=O)(=O)NCc2ccc(C(=O)N3CCN(c4ccccn4)CC3)cc2)cc1 | inactive |
| COCCNCCOc1ccccc1-c1ccccc1 | inactive |
| O=C(NCc1ccco1)c1cccc(Nc2nc3ccc(Br)cc3[nH]2)c1 | inactive |
| Nc1cc(N)cc(-c2nc3ccccc3[nH]2)c1 | inactive |
| Cc1ccc(C)c(-c2nc3ccc(N)cc3[nH]2)c1 | inactive |
| O=C(OCC1O[C@@H](OC(=O)c2cc(O)c(O)c(O)c2)[C@@H](OC(=O)c2cc(O)c(O)c(O)c2)[C@@H](OC(=O)c2cc(O)c(O)c(O)c2)[C@@H]1OC(=O)c1cc(O)c(O)c(O)c1)c1cc(O)c(O)c(O)c1 (stereo partly drawn) | inactive |
| Cc1nn(C)c(C)c1S(=O)(=O)N1CCC(C(=O)NC2CCCCC2)CC1 | inactive |
| Oc1[nH]c(=S)sc1/C=C1\C(c2ccccc2)=Nc2ccccc21 | inactive |
| C#CCn1c(=NC(=O)c2cc(Cl)sc2Cl)sc2cc(S(N)(=O)=O)ccc21 | inactive |
| O=C(O)C1(P(=O)(c2ccccc2)c2ccccc2)CCC1 | inactive |
| Cc1cc(C)c2c(=O)[nH]c(SCC(=O)Nc3ccc(N(C)C)cc3)nc2n1 | inactive |
| CC(C)c1ccc(O)c(NC(=O)c2cncc(Br)c2)c1 | inactive |
| Cc1cc2nn(-c3ccccc3)nc2cc1NC(=O)c1cccs1 | inactive |
| Cc1ccc(/C=C2\SC(=S)N(Cc3ccccc3)C2=O)o1 | inactive |
| O=C(Nc1ccsc1C(=O)NC1CCCCC1)c1ccccc1 | inactive |
| CCOC(=O)c1c(NC(=O)COc2ncnc3ccccc23)sc(C)c1CC | inactive |
| CCOC(=O)CCCc1c[nH]c2ccccc12 | inactive |
| O=C(c1ccccc1)c1coc2ccc(O)c(Cl)c12 | inactive |
| CCCCN(C)C(=O)c1cn(C)c2ccc(S(=O)(=O)N(C)C)cc2c1=O | inactive |

| Compound | outcome |
| --- | --- |
| Cc1nc(CC(=O)c2ccc(O)cc2O)cs1 | inactive |
| COC(=O)c1sccc1NC(=O)c1cccnc1 | inactive |
| O=C(CSc1ccc(Cl)cc1)Nc1ccccc1N1CCN(C(=O)c2ccc(Cl)cc2)CC1 | inactive |
| COc1ccc(-c2csc(Nc3cccnc3)n2)cc1 | inactive |
| CC(=O)NC12CC3CC(C1)CC(C(=O)OCC(=O)c1ccc4c(c1)OCCO4)(C3)C2 | inactive |
| COc1ccc(CC(=O)n2nc(-c3ccccc3)nc2NCc2ccco2)cc1 | inactive |
| CC(C)(C)c1ccc(C2CC2C(=O)N/N=C\c2cc3ccccc3nc2Cl)cc1 (stereo not drawn) | inactive |
| COc1ccc2c(c1)nc(N)n2Cc1ccccc1 | inactive |
| CSc1nc2ccccc2n1Cc1cccc(F)c1 | inactive |
| CCCCn1c(N)nc2ccccc21 | inactive |
| CCCn1c(N)nc2ccccc21 | inactive |
| CCOC(=O)c1[nH]c2ccccc2c1NC(=O)NC1CCCCC1 | inactive |
| O=C(OCC#CCSc1nnc(-c2cccc3ccccc23)o1)c1ccco1 | inactive |
| Cc1ccc2nc(C(F)OC(F)(F)F)[nH]c2c1 (stereo not drawn) | inactive |
| O=C(CC1SC(=NCc2ccccc2)NC1=O)Nc1ccccc1 (stereo not drawn) | inactive |
| COc1ccc(OCCn2cc(/C=N/NC(=O)c3ccncc3)c3ccccc32)cc1 | inactive |
| CC(=O)n1cc(/C=N/NC(=O)c2sc(C)nc2C)c2ccccc21 | inactive |
| COc1ccc2ccccc2c1/C=N/NC(=O)c1sc(N)c(C#N)c1C | inactive |
| COc1ccc(NC(=O)c2ccc(OC)cc2)cc1 | inactive |
| CC(=O)c1c(C)nc(-c2ccc(Cl)cc2)nc1N=CN(C)C | inactive |
| O=C1CN(C(=O)COC(=O)CCC(=O)c2ccc3c(c2)OCCO3)c2ccccc2N1 | inactive |
